The text below walks through data of ChEMBL document CHEMBL2218924, “A broad activity screen in support of a chemogenomic map for kinase signalling research and drug discovery” (Biochem J, 2013).

The structures appear in SMILES notation.

The target of assay [1] is T1, Ephrin type-B receptor 1 (Homo sapiens) (UniProt P54762).
T1 sequence (whole entry): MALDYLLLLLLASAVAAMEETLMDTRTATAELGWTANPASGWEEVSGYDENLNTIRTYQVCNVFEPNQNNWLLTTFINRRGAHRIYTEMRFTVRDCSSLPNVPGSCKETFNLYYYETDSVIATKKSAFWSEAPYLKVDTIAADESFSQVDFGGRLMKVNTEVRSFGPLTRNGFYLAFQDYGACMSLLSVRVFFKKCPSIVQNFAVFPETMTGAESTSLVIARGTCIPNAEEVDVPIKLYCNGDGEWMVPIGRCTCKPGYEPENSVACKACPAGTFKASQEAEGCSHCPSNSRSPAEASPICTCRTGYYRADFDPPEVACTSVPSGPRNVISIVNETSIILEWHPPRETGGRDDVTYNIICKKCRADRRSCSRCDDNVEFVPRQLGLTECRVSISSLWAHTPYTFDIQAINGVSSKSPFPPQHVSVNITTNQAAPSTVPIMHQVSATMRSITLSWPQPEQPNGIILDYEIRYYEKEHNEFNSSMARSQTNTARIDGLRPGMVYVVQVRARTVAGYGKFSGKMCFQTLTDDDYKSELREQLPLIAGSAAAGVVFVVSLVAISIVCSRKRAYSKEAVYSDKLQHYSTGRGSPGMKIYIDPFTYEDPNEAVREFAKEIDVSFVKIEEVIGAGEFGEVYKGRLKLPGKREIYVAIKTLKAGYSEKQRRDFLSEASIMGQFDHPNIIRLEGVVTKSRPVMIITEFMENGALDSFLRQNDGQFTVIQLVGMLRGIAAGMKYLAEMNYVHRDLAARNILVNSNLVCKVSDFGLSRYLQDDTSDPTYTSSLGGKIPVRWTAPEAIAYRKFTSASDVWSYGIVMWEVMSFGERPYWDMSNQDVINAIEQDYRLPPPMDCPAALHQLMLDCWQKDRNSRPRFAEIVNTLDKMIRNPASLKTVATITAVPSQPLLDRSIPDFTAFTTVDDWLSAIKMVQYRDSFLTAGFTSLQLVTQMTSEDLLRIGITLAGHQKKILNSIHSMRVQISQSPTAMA
The settings on record: at 10 µM.

The target of assay [2] is T2, Ephrin type-B receptor 2 (Homo sapiens) (UniProt P29323).
T2 sequence (whole entry): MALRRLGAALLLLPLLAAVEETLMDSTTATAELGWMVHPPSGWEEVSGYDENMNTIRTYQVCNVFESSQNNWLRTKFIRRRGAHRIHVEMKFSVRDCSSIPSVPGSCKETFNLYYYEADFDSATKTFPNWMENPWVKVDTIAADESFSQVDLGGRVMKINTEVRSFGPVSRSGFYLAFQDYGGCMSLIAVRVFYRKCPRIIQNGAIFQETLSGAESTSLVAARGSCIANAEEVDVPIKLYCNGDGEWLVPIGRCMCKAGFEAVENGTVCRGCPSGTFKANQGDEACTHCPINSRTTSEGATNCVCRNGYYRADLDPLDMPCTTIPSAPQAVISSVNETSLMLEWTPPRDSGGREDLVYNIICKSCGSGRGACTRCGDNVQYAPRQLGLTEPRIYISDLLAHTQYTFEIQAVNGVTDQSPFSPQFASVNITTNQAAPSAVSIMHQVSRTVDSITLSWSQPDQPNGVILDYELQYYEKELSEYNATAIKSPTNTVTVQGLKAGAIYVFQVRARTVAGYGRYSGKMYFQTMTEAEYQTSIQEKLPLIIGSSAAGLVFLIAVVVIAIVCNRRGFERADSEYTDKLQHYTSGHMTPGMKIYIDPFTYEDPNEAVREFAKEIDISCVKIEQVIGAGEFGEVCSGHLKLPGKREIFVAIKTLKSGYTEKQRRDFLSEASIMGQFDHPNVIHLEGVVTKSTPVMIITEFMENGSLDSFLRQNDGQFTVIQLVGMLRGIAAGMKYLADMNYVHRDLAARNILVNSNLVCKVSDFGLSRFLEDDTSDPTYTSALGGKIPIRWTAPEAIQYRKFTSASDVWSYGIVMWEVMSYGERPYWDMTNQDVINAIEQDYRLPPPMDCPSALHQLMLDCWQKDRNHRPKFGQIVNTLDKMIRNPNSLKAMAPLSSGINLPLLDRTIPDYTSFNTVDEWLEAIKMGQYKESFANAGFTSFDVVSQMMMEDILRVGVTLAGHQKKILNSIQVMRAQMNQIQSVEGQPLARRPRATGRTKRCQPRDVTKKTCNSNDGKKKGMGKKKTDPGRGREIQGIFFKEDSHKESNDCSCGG
The settings on record: at 1 µM.

The target of assay [3] is T2, Ephrin type-B receptor 2 (Homo sapiens). The settings on record: at 10 µM.
Assay [4] concerns the target T3, Ephrin type-B receptor 3 (Homo sapiens) (UniProt P54753).
T3 sequence (whole entry): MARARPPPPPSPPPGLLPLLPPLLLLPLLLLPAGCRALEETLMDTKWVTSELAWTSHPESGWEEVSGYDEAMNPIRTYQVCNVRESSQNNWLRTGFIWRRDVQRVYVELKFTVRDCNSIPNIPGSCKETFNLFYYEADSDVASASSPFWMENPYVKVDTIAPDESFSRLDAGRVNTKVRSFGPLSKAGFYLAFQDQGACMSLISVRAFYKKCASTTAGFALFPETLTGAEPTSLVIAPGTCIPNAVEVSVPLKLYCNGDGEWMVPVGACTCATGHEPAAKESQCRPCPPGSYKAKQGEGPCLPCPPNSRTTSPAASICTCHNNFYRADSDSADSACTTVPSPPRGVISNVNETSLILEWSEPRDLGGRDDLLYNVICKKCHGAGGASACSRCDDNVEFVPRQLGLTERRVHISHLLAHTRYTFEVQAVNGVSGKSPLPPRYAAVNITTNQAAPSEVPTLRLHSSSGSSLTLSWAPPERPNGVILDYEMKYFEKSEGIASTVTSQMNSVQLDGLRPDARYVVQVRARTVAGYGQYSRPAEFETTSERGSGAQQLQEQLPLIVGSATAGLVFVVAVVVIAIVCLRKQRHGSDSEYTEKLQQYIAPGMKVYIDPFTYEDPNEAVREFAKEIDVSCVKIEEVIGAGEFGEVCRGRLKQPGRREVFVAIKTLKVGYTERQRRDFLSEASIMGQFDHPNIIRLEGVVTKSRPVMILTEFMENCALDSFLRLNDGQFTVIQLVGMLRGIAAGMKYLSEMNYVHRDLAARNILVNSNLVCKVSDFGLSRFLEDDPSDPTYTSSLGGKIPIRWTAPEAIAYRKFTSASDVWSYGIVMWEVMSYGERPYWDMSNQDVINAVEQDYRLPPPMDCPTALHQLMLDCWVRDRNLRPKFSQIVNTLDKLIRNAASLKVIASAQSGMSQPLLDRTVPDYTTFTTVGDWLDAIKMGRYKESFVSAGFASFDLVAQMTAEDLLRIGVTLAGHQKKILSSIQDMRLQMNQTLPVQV
The settings on record: at 1 µM.

Assay [5] has as its target T3, Ephrin type-B receptor 3 (Homo sapiens). The settings on record: at 10 µM.
In assay [6] the target is T4, Ephrin type-B receptor 4 (Homo sapiens) (UniProt P54760).
T4 sequence (whole entry): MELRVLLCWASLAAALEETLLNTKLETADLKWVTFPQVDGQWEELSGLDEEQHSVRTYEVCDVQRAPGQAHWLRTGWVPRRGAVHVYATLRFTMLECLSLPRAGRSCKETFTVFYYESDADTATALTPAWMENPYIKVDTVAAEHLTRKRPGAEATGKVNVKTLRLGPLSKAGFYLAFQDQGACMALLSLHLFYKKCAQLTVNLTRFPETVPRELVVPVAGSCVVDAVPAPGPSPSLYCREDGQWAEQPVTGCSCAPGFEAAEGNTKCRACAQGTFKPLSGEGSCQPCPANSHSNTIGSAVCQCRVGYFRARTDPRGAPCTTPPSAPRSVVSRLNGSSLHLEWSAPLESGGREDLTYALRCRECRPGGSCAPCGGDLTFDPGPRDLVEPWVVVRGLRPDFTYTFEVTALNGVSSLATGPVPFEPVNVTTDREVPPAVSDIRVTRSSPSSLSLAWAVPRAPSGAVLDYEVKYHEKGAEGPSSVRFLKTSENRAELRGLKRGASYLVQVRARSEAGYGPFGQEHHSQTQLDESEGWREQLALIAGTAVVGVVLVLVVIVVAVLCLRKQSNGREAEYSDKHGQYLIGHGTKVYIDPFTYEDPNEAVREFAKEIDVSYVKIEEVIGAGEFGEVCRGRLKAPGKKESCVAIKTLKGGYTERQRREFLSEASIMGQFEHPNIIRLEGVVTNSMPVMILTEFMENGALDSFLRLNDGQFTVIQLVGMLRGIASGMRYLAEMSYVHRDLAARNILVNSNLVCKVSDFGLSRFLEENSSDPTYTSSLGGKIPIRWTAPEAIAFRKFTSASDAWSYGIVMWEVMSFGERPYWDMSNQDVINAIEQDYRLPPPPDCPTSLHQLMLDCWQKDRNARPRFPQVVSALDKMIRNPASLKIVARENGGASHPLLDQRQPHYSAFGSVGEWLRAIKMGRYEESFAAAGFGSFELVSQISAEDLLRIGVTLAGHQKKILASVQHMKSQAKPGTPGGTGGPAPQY
The settings on record: at 1 µM.

The target in assay [7] is T4, Ephrin type-B receptor 4 (Homo sapiens). The settings on record: at 10 µM.
In assay [8] the target is Receptor tyrosine-protein kinase erbB-4 (Homo sapiens) (UniProt Q15303). The settings on record: at 1 µM.
Assay [9] has the same target. The settings on record: at 10 µM.
Assay [10] deals with Focal adhesion kinase 1 (Homo sapiens) (UniProt Q05397). The settings on record: at 1 µM.
Focal adhesion kinase 1 (Homo sapiens), sequence (Q05397 2-1052 limits assumed): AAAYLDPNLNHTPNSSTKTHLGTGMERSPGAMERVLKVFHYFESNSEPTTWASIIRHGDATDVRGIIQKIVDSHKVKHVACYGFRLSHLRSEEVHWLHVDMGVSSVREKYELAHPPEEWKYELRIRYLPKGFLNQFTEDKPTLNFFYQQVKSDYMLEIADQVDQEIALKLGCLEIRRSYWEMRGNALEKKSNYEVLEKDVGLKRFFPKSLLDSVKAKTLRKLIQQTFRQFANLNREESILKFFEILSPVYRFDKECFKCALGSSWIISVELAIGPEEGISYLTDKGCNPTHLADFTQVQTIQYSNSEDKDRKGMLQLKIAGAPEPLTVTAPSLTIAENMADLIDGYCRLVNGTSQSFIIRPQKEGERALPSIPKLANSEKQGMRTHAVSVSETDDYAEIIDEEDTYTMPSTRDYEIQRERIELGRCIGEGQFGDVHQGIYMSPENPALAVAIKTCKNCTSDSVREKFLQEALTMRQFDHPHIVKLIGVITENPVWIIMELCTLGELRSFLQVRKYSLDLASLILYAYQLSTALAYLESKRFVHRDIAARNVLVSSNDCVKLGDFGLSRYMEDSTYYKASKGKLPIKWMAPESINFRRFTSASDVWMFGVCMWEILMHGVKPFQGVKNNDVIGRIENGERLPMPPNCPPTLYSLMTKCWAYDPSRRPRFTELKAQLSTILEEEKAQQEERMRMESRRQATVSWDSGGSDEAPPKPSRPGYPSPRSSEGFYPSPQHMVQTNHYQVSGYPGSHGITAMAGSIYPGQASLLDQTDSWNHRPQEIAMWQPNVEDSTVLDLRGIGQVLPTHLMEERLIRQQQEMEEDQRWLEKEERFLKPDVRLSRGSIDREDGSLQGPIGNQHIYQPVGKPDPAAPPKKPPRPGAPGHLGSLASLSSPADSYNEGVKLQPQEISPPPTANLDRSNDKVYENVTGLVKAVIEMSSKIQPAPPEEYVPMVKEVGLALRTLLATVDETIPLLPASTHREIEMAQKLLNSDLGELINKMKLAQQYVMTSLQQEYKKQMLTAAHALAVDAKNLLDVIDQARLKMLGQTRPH

Receptor tyrosine-protein kinase erbB-4 (Homo sapiens), sequence (Q15303 whole entry): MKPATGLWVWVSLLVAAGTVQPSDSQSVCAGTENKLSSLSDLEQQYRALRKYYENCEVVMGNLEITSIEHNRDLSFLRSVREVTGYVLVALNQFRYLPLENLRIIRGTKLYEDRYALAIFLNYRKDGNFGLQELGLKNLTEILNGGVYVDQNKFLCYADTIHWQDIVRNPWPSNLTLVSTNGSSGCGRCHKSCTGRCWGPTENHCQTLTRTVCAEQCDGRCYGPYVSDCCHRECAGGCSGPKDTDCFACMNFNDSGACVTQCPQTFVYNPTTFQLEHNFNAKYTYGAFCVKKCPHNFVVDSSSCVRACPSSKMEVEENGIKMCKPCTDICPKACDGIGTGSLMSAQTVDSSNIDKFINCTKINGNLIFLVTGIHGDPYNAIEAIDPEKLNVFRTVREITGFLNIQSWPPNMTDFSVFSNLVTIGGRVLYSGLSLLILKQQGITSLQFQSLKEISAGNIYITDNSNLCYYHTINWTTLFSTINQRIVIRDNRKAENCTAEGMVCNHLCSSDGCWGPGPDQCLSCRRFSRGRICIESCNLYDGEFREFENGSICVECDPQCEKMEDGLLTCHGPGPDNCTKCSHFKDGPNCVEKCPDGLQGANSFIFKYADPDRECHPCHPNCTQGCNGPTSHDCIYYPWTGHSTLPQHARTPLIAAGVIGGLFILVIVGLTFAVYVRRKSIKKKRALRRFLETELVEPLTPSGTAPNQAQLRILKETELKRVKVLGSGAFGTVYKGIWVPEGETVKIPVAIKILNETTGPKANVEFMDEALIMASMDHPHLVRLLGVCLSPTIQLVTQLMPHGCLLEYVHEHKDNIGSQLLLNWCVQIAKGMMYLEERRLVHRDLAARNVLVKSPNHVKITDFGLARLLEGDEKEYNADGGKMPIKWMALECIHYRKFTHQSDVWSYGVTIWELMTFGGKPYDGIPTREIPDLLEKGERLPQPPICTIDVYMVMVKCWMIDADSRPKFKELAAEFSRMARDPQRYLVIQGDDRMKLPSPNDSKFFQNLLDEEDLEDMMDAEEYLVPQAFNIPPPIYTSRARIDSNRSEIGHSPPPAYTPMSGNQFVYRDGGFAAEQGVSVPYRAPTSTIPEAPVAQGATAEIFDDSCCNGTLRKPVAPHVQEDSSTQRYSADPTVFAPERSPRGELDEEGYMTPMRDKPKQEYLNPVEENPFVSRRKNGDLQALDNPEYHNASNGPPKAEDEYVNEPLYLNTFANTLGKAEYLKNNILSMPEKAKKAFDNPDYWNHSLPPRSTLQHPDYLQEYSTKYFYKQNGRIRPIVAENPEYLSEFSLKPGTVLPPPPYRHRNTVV

On to `O=C1NC(=O)c2c1c1c3ccccc3[nH]c1c1[nH]c3cc(Br)ccc3c21`, for which the residual activity (in general, the signal under treatment as a percentage of the control signal) in assay [1] is 98%; in [2], 106%; in assay [3] it was 101%; in [4] it was 107% (inactive); in assay [5] it was 83%; in [6], 102%. Further, the residual activity in [7] is 93%; in assay [8], 95%; in [9], 83%; in assay [10], 98%.
